# Assay results from a collection of fitness landscapes (doi:10.1126/science.1257360).
# In all, about 140,000 sequences were measured (“enrichment ratio after two sorts for PhoP signalling”: median about 0, highest 2% from about 11 on). This is one part of a sample in which the highest values are shown more often than they occur.
# B1: PhoQ; a variant is named by its letters at X, in order, P23837 (parent)
# chain: MKKLLRLFFPLSLRVRFLLATAAVVLVLSLAYGMVALIGYSVSFDKTTFRLLRGESNLFYTLAKWENNKLHVELPENIDKQSPTMTLIYDENGQLLWAQRDVPWLMKMIQPDWLKSNGFHEIEADVNDTSLLLSGDHSIQQQLQEVREDDDDAEMTHSVAVNVYPATSRMPKLTIVVVDTIPVELKSSYMVWSWFIYVLSANLLLVIPLLWVAAWWSLRPIEALAKEVRELEEHNRELLNPATTRELTSLVRNLNRLLKSERERYDKYRTTLTDLTHSLKTPLXXLQXXLRSLRSEKMSVSDAEPVMLEQISRISQQIGYYLHRASMRGGTLLSRELHPVAPLLDNLTSALNKVYQRKGVNISLDISPEISFVGEQNDFVEVMGNVLDNACKYCLEFVEISARQTDEHLYIVVEDDGPGIPLSKREVIFDRGQRVDTLRPGQGVGLAVAREITEQYEGKIVAGESMLGGARMEVIFGRQHSAPKDE
# Variants of: B1
# Test: enrichment ratio after two sorts for PhoP signalling (ratio (wild type AVST 3.29)); higher = more functional
# Settings: with PhoP (E. coli)
row,Variant,enrichment ratio
1,ATVL,4.07
2,EFKF,≤ 0.25
3,SCEM,≤ 0.25
4,CFGC,≤ 0.25
5,TMQR,8.83
6,AIGC,5.62
7,TMKR,≤ 0.25
8,NQGC,≤ 0.25
9,THGC,5.27
10,TMTS,11.7
11,TMPI,≤ 0.25
12,TGGC,11.2
13,TMWA,≤ 0.25
14,TMCR,20.7
15,AQGC,12.4
16,RMSH,≤ 0.25
17,QWWT,≤ 0.25
18,TGKL,≤ 0.25
19,NNCI,≤ 0.25
20,HTDV,≤ 0.25
21,IQST,≤ 0.25
22,SVER,≤ 0.25
23,HCRQ,≤ 0.25
24,NKWN,≤ 0.25
25,FDGC,≤ 0.25

row,Variant,enrichment ratio
1,VGGC,≤ 0.25
2,SRGC,≤ 0.25
3,KAGC,≤ 0.25
4,TAGC,13.9
5,LTGC,≤ 0.25
6,TDGC,17.1
7,SSGC,13.8
8,KSGC,≤ 0.25
9,MLHI,1.88
10,WSGR,≤ 0.25
11,TCPW,≤ 0.25
12,LTCV,≤ 0.25
13,RIDL,≤ 0.25
14,TYQH,≤ 0.25
15,CKSI,≤ 0.25
16,WTRS,≤ 0.25
17,TFHR,≤ 0.25
18,YNLV,1.85
19,DWIL,≤ 0.25
20,LAAY,≤ 0.25
21,TQSY,12.3
22,NHQY,≤ 0.25
23,FQAY,≤ 0.25
24,THQY,15
25,FQII,≤ 0.25

row,Variant,enrichment ratio
1,NVSY,≤ 0.25
2,DWSY,≤ 0.25
3,TQII,15.7
4,SHQY,≤ 0.25
5,TQAY,17
6,TQID,≤ 0.25
7,EFDW,≤ 0.25
8,DSGT,≤ 0.25
9,HYAH,≤ 0.25
10,YAPS,0.949
11,YQLH,0.516
12,HVYR,≤ 0.25
13,SPQY,≤ 0.25
14,MMQY,≤ 0.25
15,TSQY,13.5
16,TQQY,15.1
17,NVQY,≤ 0.25
18,TVQY,19.2
19,LAQY,≤ 0.25
20,KSQY,≤ 0.25
21,TQEY,≤ 0.25
22,VSHP,≤ 0.25
23,ARTY,≤ 0.25
24,IGHH,2.36
25,LVAL,≤ 0.25

row,Variant,enrichment ratio
1,YMKE,≤ 0.25
2,RLRC,≤ 0.25
3,RSML,≤ 0.25
4,FQML,0.396
5,VTEL,≤ 0.25
6,FSML,12.7
7,VYML,≤ 0.25
8,VSML,15.7
9,VFML,≤ 0.25
10,VTML,15.3
11,QSML,3.2
12,YSML,14.4
13,LPWT,≤ 0.25
14,DNAA,≤ 0.25
15,DPIA,≤ 0.25
16,GRAC,≤ 0.25
17,TSML,17.8
18,KSML,≤ 0.25
19,NSML,4.86
20,PARS,≤ 0.25
21,QYPA,≤ 0.25
22,YART,≤ 0.25
23,QKCC,≤ 0.25
24,PVGG,≤ 0.25
25,TVGG,16.2

row,Variant,enrichment ratio
1,NVGG,≤ 0.25
2,KIGQ,≤ 0.25
3,TVGQ,15.3
4,HCGQ,≤ 0.25
5,ELLA,≤ 0.25
6,RCNM,≤ 0.25
7,THRA,≤ 0.25
8,PAWH,≤ 0.25
9,THDV,≤ 0.25
10,RHTL,≤ 0.25
11,TKTS,11.9
12,NEQT,≤ 0.25
13,RIQT,≤ 0.25
14,MKTS,≤ 0.25
15,KRQT,≤ 0.25
16,TEQT,23.1
17,TGCT,1.82
18,GGCT,15.6
19,TIQT,12.7
20,GNCT,10.8
21,AKTS,5.9
22,AIQT,≤ 0.25
23,QLVG,≤ 0.25
24,ADVM,6.88
25,KTVF,≤ 0.25

row,Variant,enrichment ratio
1,GTKH,≤ 0.25
2,IWLA,≤ 0.25
3,FDCT,≤ 0.25
4,KKCT,≤ 0.25
5,HKCT,≤ 0.25
6,TDCT,14.8
7,TRCT,18.2
8,TKCT,38.2
9,KDQT,≤ 0.25
10,TDQT,34.2
11,HRCT,≤ 0.25
12,KRCT,≤ 0.25
13,ADQT,≤ 0.25
14,ADCT,≤ 0.25
15,SNRN,≤ 0.25
16,VNAY,≤ 0.25
17,NARV,≤ 0.25
18,WLPG,≤ 0.25
19,LHMC,≤ 0.25
20,VHGV,≤ 0.25
21,KDPY,≤ 0.25
22,PSCV,≤ 0.25
23,TKQT,11.7
24,KKLT,≤ 0.25
25,KSQT,≤ 0.25

row,Variant,enrichment ratio
1,TKPT,≤ 0.25
2,TKFT,≤ 0.25
3,KAQT,≤ 0.25
4,TKLT,15.3
5,TKAT,14.5
6,TKKT,≤ 0.25
7,TDYD,≤ 0.25
8,WDAF,≤ 0.25
9,YYHT,≤ 0.25
10,QEHT,9.94
11,MRHT,0.477
12,TEHT,27.2
13,KLHT,≤ 0.25
14,MMHT,≤ 0.25
15,NEHT,≤ 0.25
16,MLHT,11.5
17,MEHT,24.2
18,NWHY,≤ 0.25
19,TYIE,≤ 0.25
20,DLWY,≤ 0.25
21,KLWE,≤ 0.25
22,KHER,≤ 0.25
23,TVFL,≤ 0.25
24,LIMQ,≤ 0.25
25,NNDM,≤ 0.25

row,Variant,enrichment ratio
1,FCHM,≤ 0.25
2,YDSV,≤ 0.25
3,YTSV,≤ 0.25
4,ATSV,12.7
5,TTSV,15.8
6,STSV,9.12
7,KQSV,≤ 0.25
8,SWRT,≤ 0.25
9,RRQV,≤ 0.25
10,VWEC,≤ 0.25
11,TEPM,≤ 0.25
12,METE,≤ 0.25
13,TETE,18.8
14,TETR,≤ 0.25
15,TETM,22.4
16,TETS,13.7
17,TETK,≤ 0.25
18,TETD,2.04
19,TETA,≤ 0.25
20,QETE,≤ 0.25
21,TETI,17.3
